# NOMO-1 viab – STK33 inhibitor candidate reducing NOMO-1 cell viability | 37,000 tested, 7.5% active | AID 2330 | NOMO-1 AML viability, CellTiter-Glo luminescence, 72 h | inhibition, % (no concentration beside the values); in the data active = inhibition above about 80%; inconclusive = no clear call, values can overlap the other calls
# Shh pathway inh – Sonic Hedgehog pathway inhibition; Shh-LIGHT2 Gli-luciferase reporter, 30 h; inhibition, % (test concentration not listed); 22,000 tested, 2.1% active;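 active = mean inhibition across valid replicates above about 65%, limit read from the data; inconclusive = mean under the limit, yet half or more replicates past it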;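 also: pathway switched on by Shh-conditioned medium diluted 1 in 25 in low serum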
# PD-1 reversal – activators reversing PD-1 mediated T-cell inhibition. activation, % (test concentration not listed). primary human CD4 T cells, PD-L1 beads, CellTiter-Glo 96 h. 29,000 tested, under 10 active; call rule not given here;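 also: 0% = median vehicle wells and 100% = positive control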
# * = called active by the depositor; ? = inconclusive; . = no result given. In the library only some 7.7% were active in any assay of this set; here they are far more common.
SMILES,NOMO-1 viab,Shh pathway inh,PD-1 reversal
Cc1ccc([N+](=O)[O-])cc1NS(=O)(=O)c1cccc(C(=O)Nc2ccccc2)c1,-4,.,0
C[C@H](CO)N1C[C@H](C)[C@H](CN(C)Cc2ccc(Cl)c(Cl)c2)Oc2ccc(NC(=O)Nc3ccc(F)cc3)cc2C1=O,-11,.,1
CC1(C)CC[C@]2(C(=O)O[C@@H]3O[C@H](CO)[C@@H](O)[C@H](O)[C@H]3O)CC[C@]3(C)C(=CCC4[C@@]5(C)CC[C@H](O[C@@H]6O[C@H](CO)[C@@H](O)[C@H](O[C@@H]7O[C@H](CO)[C@@H](O)[C@H](O)[C@H]7O)[C@H]6O[C@@H]6O[C@H](CO)[C@H](O)[C@H](O)[C@H]6O)C(C)(C)C5CC[C@]43C)[C@@H]2C1 (some centres not stated),.,-4,.
C[C@H](CO)N1C[C@H](C)[C@@H](CN(C)Cc2ccncc2)Oc2c(NC(=O)c3nc4ccccc4s3)cccc2C1=O,74,-25,-5
C[C@@H]1CN([C@@H](C)CO)C(=O)Cc2cc(NC(=O)Nc3ccccc3)ccc2O[C@@H]1CN(C)Cc1ccc(Oc2ccccc2)cc1,78,52,-7
C[C@@H]1CCCCO[C@@H](CN(C)S(=O)(=O)c2cccs2)[C@@H](C)CN([C@H](C)CO)C(=O)c2cc(NS(=O)(=O)c3ccc(Cl)cc3)ccc2O1,86*,-2,-5
Cc1ccc(NC(=S)C(C#N)C(N)=O)cc1Cl (configuration not stated),108*,39,-7
C[C@@H]1CN([C@H](C)CO)C(=O)Cc2cc(N(C)C)ccc2O[C@H]1CN(C)Cc1ccc(C(=O)Nc2ccccc2N)cc1,127*,.,-2
Clc1ccc(-c2nc(Sc3nc(-c4cccs4)ns3)n[nH]2)cc1,11,-29,-8
N#Cc1c(-c2ccccc2)cc2c(c1N)c(=O)oc1ccccc12,20,-20,-2
C[C@@H]1CN([C@@H](C)CO)C(=O)c2cccc(NC(=O)Nc3ccccc3)c2O[C@@H]1CN(C)Cc1ccc(-c2ccccc2)cc1,102*,-41,0
Cc1ccc(S(=O)(=O)N(C)C[C@H]2Oc3c(NC(=O)CCCCCC(=O)Nc4ccccc4N)cccc3C(=O)N([C@H](C)CO)C[C@@H]2C)cc1,?,.,-1
C[C@@H]1CN([C@@H](C)CO)C(=O)c2cccc(NC(=O)c3ccc(-c4nccs4)cc3)c2O[C@@H]1CN(C)Cc1ccc(-c2ccccc2)cc1,57,32,-5
CCOc1ccc(C(=O)c2oc3ccccc3c2NC(=O)c2cc3ccccc3oc2=O)cc1,24,.,-1
C[C@@H]1CN([C@@H](C)CO)C(=O)c2cccc(NC(=O)Nc3ccc4c(c3)OCO4)c2O[C@H]1CN(C)Cc1ccccc1,107*,15,-7
CCOc1ccc2c(c1)C(C)=CC(C)(C)N2,28,21,.
CCCNC(=O)[C@H]1O[C@@H]1C(=O)N[C@H](C(=O)N1CCC[C@H]1C(=O)OC)C(C)CC (some centres not stated),141*,23,-49
COCCN1C(=O)/C(=C/c2cn(CC(=O)OC)c3ccccc23)C(=O)N(c2ccccc2)C1=O,28,-2,1
C[C@@H]1CCCCO[C@H](CN(C)Cc2ccc(C(=O)Nc3ccccc3N)cc2)[C@@H](C)CN([C@H](C)CO)C(=O)c2cc(NS(C)(=O)=O)ccc2O1,66,.,-1
COc1ccc(NC(=O)Nc2ccc3c(c2)CC(=O)N([C@@H](C)CO)C[C@H](C)[C@H](CN(C)C(=O)Nc2ccc(C(F)(F)F)cc2)O3)cc1,20,40,.
Cc1ccc(C(=O)/C=C/Nc2ccc(C(F)(F)F)cc2)cc1,7,-78,1
C/C=C(/C)C(=O)O[C@H]1[C@H](OC(=O)/C=C/c2ccccc2)[C@@]23C(CC1(C)C)[C@]1(CCC4[C@@]5(C)CC[C@H](O[C@@H]6O[C@H](C(=O)O)[C@@H](O)[C@H](O[C@@H]7O[C@H](CO)[C@H](O)[C@H](O)[C@H]7O[C@@H]7O[C@@H](C)[C@H](O)[C@@H](O)[C@H]7O[C@@H]7OC[C@](O)(CO)[C@H]7O)[C@H]6O[C@@H]6O[C@H](CO)[C@H](O)[C@H](O)[C@H]6O)C(C)(C)C5CC[C@@]4(C)[C@]1(C)C[C@H]2O)O[C@H]3O (some centres not stated),120*,88*,-15
CC(C)C(=O)Nc1cccc(-c2nc3ccccc3c(=O)o2)c1,28,-18,-1
Cc1ccc2c(c1)c(-c1ccccc1)c(-c1ccccc1)n2CC(O)CN1CCN(CCO)CC1 (configuration not stated),90*,.,-8
CS(=O)(=O)N(CC(=O)Nc1ccc(F)c(Cl)c1)Cc1ccccc1,18,.,-2
SMILES,NOMO-1 viab,Shh pathway inh,PD-1 reversal
CC(C)(C)N1Sc2ccccc2NC1=S,9,-31,7
CCn1c2ccccc2c2cc(NC(=O)CCCN3C(=O)c4ccccc4C3=O)ccc21,-3,.,4
CCN1C(=O)/C(=C2\SC(=S)N(c3ccc(OC)cc3)C2=O)c2ccccc21,66,.,1
CC[n+]1c(C=C2C=C(C)CC(C)(C)C2)oc2ccccc21,115*,.,-4
CC(C)(O)CCC(=O)C(C)(O)C1C(O)CC2(C)C3CC=C4C(CC(O)C(OC5OC(CO)C(O)C(O)C5O)C4(C)C)C3(C)C(=O)CC12C (configuration not stated),8,-22,2
CC(=O)OC1/C=C(/C(=O)O)CC/C=C(/C)C(=O)/C=C\C1(C)C (configuration not stated),120*,65*,-8
Cc1cc(C)nc(SC(C)C(=O)Nc2ccc(Cl)cc2)n1 (configuration not stated),-6,.,.
O=C(CSc1nc2ccccc2[nH]1)Nc1ccccc1-c1ccccc1,0,.,.
C[C@@H]1CN([C@@H](C)CO)C(=O)c2cccc(NC(=O)Nc3ccc4c(c3)OCO4)c2O[C@@H]1CN(C)Cc1ccccc1,19,-17,.
CC(=O)c1cccc(NC(=O)CNS(=O)(=O)c2ccc(Cl)cc2)c1,-4,.,0
CCc1ccccc1NC(=O)CSc1nnc(-c2cccc(OC)c2)n1C,15,.,.
Cc1cccc(C)c1Nc1nc2c(C)cc(C)c(C)c2s1,45,-37,-1
O=C(Cn1ccc([N+](=O)[O-])n1)Nc1ccc(F)c(Cl)c1,2,.,-1
C[C@H](CO)N1C[C@H](C)[C@H](CN(C)Cc2ccc(Oc3ccccc3)cc2)Oc2ccc(NC(=O)Cc3ccccc3)cc2CC1=O,116*,.,.
COc1cc(NC(=O)COc2cc(C)c(Cl)c(C)c2)ccc1NC(=O)c1ccco1,-17,.,2
c1ccc(CN(CCN(Cc2ccccn2)Cc2ccccn2)Cc2ccccn2)nc1,98*,-181,-51
Cc1nc2c([nH]1)C(c1ccc(C(C)C)cc1)C(C#N)=C(N)O2 (configuration not stated),42,-9,-1
Cc1cc(Cl)ccc1OCC(=O)Nc1ccccc1-c1nc2ccccc2s1,22,.,.
CC(NC(=O)COc1ccccc1C(C)(C)C)c1ccccc1 (configuration not stated),115*,35,0
C[C@H](CO)N1C[C@H](C)[C@H](CN(C)S(=O)(=O)c2ccc(Cl)cc2)Oc2c(NC(=O)Nc3ccc(F)cc3)cccc2C1=O,93*,117*,-3
S=C(NC1CCCCC1)C(=S)NC1CCCCC1,34,-22,0
O=C(CSc1ccccn1)Nc1ccccn1,-3,-40,0
C[C@@H]1CN([C@H](C)CO)C(=O)c2cccc(NC(=O)Nc3ccc(C(F)(F)F)cc3)c2O[C@@H]1CN(C)Cc1ccc(-c2ccccc2)cc1,?,-39,-2
C[C@@H]1CN([C@@H](C)CO)C(=O)Cc2cc(NC(=O)Nc3ccc4c(c3)OCO4)ccc2O[C@@H]1CN(C)Cc1ccc(Oc2ccccc2)cc1,107*,48,-3
